Laboratory results published in PubChem BioAssay (NCATS).
Unmarked numbers belong to inactive results. Results filed as inconclusive are left out. Calls of active or inactive are those of the source. Unless noted, the call rests on the fitted dose curve; in most records, active means well fitted curve in either direction with a large enough effect (not every such curve was filed as active); inconclusive means small, poorly fitted or top-dose-only effect, or another doubt; inactive means flat fitted curve, though single readings scatter.

Assays:
[1] = target: Lysosomal acid glucosylceramidase (Homo sapiens) (UniProt P04062); assay: Glucocerebrosidase-p2 (AID 348; in the data active means potency below about 10 µM; further: potency means the concentration at half of the fitted maximal effect); conditions: purified GBA, blue fluorogenic substrate, 40 min
Lysosomal acid glucosylceramidase (Homo sapiens), sequence (P04062 whole entry, looked up): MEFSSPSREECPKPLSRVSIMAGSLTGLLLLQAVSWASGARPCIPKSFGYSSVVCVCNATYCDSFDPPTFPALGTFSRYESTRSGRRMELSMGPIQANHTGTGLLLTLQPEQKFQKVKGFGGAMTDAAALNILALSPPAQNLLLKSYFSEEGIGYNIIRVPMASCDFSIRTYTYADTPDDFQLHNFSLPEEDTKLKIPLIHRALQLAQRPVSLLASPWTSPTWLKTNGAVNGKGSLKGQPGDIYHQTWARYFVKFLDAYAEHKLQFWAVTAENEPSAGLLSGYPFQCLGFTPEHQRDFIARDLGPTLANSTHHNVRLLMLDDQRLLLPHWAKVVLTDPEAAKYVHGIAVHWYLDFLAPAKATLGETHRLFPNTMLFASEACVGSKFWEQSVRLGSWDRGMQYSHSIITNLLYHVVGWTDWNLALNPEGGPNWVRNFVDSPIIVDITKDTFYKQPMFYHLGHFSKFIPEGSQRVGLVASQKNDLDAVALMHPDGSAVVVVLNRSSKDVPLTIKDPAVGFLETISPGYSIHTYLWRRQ
Method in brief: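 Compounds titrated from 0.6 nM upwards against 0.2 nM enzyme in pH 5.9 citric acid/KH2PO4, taurocholate, tween-20; blue fluorogenic substrate 80 uM, 40 min room temperature, stopped and read Ex 365/Em 440 for AC50.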

[2] = AP1 Signaling Pathway (AID 357); conditions: ME-180 AP-1-bla reporter, EGF-induced, beta-lactamase ratio, 5 h; at 7.69 µM (top of the series) unless noted;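 further: ME-180 reporter cells stimulated with EGF at its EC50 level; on the % scale 0 is the no-effect control and ±100 the full control effect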
Method in brief: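 Beta-lactamase reporter under AP-1 response element, ME-180 background. Stimulus: EC50 EGF. Compound exposure 5 h, 37 °C. Detection: CCF4, 2.5 h RT, 460/530 nm. Values: AC50 from titration.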

[3] = target: Cytochrome P450 1A2 (Homo sapiens) (UniProt P05177); assay: p450-cyp1a2 (AID 410; calls by dose curve; further: potency means the concentration at half of the fitted maximal effect;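 on activity change, negative = inhibition: -100% = full effect of reference inhibitor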); conditions: recombinant CYP1A2, luciferin-ME demethylation, luminescence; series mostly up to 11.4 µM
Cytochrome P450 1A2 (Homo sapiens), sequence (P05177 whole entry, looked up): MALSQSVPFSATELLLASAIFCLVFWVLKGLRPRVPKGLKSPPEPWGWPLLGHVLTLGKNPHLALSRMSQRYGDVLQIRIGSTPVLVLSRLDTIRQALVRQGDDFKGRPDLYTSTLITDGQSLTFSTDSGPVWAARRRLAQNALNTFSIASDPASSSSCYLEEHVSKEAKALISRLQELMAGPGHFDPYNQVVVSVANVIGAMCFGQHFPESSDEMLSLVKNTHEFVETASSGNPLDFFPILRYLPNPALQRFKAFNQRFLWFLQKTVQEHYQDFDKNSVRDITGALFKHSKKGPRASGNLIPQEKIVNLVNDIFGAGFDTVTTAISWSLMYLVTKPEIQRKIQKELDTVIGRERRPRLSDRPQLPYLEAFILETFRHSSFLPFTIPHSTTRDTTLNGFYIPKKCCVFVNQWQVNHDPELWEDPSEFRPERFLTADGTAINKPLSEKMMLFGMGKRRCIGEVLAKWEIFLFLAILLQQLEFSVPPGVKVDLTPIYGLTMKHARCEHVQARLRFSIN
Method in brief: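 20nM CYP1A2 with 100uM Luciferin-ME (at Km) in 100mM KPO4; compound preincubated 10 min, NADPH regeneration added, 60 min at room temperature. Luciferin quantified by luminescence after detection reagent; normalized to 57 uM furafylline.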

[4] = NFAT Signaling Pathway (AID 444); conditions: Jurkat NFAT-bla M1, carbachol, beta-lactamase ratio, 5 h; at 7.69 µM (top of the series) unless noted;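 further: carbachol stimulus at about its EC50 of 1 µM final; on the % scale 0 is the no-effect control and ±100 the full control effect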
Method in brief: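 Read-out: CCF4 FRET ratio (460 nm/530 nm) after 1 h RT dye loading, used for %activity and AC50 from titration series. Cells: Jurkat NFAT-β-lactamase/M1 line, treated with compound plus 1 uM carbachol for 5 h, 37 °C.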

[5] = Stat Signaling Pathway (AID 446); conditions: ME-180 SIE beta-lactamase reporter, IL-6 stimulated, 5 h; at 7.69 µM (top of the series) unless noted;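 further: ME-180 cervical cancer cells given 40 pM IL-6 alongside compound; SIE-controlled beta-lactamase reporter measured as 460/530 nm FRET emission ratio; on the % scale 0 is the no-effect control and ±100 the full control effect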
Method in brief: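 ME-180 SIE-bla cells; overnight plating; cpd + IL-6 40 pM, 5 h, 37 C; LiveBLAzer 2.5 h RT; 460/530 nm emission ratio. Normalized to 300 pM IL-6 and 125 nM JAK inhibitor controls.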

[6] = target: Glucocorticoid receptor (Homo sapiens) (UniProt P04150); assay: GR-GFP Redistribution (AID 450;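 active means compounds whose dose series gives a full or clear partial fitted curve of increased nuclear translocation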; further: potency means the concentration at half of the fitted maximal effect); conditions: U2OS GR-GFP nuclear translocation, laser cytometry, 2 h
Glucocorticoid receptor (Homo sapiens), sequence (P04150 whole entry, looked up, the tested form may be a part): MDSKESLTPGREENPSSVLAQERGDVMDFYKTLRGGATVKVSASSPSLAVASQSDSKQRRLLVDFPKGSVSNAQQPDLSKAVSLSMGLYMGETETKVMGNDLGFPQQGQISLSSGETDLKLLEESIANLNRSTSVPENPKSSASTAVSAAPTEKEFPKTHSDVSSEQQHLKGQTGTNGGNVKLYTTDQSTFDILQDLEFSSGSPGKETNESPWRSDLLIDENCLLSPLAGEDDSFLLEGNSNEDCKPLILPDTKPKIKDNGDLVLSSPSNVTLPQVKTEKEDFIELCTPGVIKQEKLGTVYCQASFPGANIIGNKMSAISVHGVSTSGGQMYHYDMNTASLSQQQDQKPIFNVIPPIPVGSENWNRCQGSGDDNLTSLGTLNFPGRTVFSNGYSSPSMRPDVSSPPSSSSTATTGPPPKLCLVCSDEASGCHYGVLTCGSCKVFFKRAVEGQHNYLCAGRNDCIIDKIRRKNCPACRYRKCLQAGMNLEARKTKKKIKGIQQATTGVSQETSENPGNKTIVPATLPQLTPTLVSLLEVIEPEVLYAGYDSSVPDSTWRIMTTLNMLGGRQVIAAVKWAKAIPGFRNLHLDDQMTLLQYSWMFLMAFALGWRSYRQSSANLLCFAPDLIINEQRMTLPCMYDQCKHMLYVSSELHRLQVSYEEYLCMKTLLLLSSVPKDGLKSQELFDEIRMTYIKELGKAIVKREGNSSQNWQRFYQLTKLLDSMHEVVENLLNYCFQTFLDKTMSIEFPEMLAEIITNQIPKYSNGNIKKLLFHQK

[7] = target: Glucocorticoid receptor (Homo sapiens) (UniProt P04150); assay: GR-EFC Redistribution (AID 451; calls by dose curve; further: potency means the concentration at half of the fitted maximal effect); conditions: CHO-K1 GR-EFC translocation, beta-gal luminescence, 2 h
Method in brief: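 Translocation of GR-ED fusion to nuclear EA restores b-gal, read by luminescence after 1 h room-temperature detection. Engineered CHO-K1 biosensor cells, 1,000/well, exposed 2 h at 37 C to titrations up to 46 uM final.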

[8] = target: 3',5'-cyclic-AMP phosphodiesterase 4B (Homo sapiens) (UniProt Q07343); assay: qHTS Assay for Inhibitors of PDE-IV (AID 607; active means well fitted activation curve with a large enough effect in the main read-out, with a control signal flat, not every such curve was filed as active; further: % of control where 0% means no effect); conditions: HEK293 ACTOne CNG channel cells, membrane potential fluorescence; series mostly up to 22.9 µM
3',5'-cyclic-AMP phosphodiesterase 4B (Homo sapiens), sequence (Q07343 whole entry, looked up): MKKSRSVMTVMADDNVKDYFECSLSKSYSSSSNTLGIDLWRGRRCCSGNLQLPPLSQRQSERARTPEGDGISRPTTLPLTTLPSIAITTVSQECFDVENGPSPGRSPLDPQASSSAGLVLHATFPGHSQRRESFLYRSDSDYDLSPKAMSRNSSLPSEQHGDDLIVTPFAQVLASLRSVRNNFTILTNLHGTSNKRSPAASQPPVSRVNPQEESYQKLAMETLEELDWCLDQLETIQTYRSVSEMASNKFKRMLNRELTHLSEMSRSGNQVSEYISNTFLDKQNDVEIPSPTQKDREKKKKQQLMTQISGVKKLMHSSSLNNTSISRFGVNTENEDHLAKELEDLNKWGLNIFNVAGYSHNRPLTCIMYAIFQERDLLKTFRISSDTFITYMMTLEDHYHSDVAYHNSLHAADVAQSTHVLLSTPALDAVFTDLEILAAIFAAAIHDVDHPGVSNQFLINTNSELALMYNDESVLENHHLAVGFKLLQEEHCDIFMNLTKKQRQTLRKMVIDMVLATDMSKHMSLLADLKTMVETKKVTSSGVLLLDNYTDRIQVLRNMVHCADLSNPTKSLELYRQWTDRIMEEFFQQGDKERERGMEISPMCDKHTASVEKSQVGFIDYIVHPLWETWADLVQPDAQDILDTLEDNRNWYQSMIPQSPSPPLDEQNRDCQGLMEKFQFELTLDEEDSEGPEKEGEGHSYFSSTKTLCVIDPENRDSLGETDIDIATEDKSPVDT
Method in brief: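 ACTOne HEK293 cells carry a modified cAMP-gated CNG channel and express endogenous PDE4; plated 1000 cells/well, compounds up to 22.9 uM final. Membrane-potential dye fluorescence (ex 535/em 590) was read; parental cells received 10 uM forskolin + 100 uM RO 20-1724.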

[9] = target: Cytochrome P450 3A4 (Homo sapiens) (UniProt P08684); assay: qHTS Assay for Activators of Cytochrome P450 3A4 (AID 885; active means well fitted curve in the direction sought with a large enough effect; an effect the other way counts as inactive or inconclusive; further: nearly all actives have a fitted effect of over 65% in size); conditions: recombinant CYP3A4, Luciferin-PPXE luminescence, 60 min; series mostly up to 11.4 µM
Cytochrome P450 3A4 (Homo sapiens), sequence (P08684 whole entry, looked up): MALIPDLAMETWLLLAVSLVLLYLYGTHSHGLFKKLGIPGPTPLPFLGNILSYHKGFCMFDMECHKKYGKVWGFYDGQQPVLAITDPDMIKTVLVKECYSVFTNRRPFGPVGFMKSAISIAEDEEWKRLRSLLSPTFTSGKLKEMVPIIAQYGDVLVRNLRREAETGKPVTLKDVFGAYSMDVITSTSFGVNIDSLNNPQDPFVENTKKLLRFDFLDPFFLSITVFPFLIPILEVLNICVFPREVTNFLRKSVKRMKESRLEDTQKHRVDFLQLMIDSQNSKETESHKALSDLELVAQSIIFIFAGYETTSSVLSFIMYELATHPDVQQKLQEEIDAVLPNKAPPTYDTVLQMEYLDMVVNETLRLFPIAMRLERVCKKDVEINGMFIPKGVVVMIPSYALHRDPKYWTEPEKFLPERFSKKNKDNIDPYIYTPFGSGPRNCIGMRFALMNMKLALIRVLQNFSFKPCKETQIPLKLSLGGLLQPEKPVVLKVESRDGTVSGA
Method in brief: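 20nM CYP3A4 + 25uM Luciferin-PPXE (=KM), 200mM KPO4; cpd 10 min RT; NADPH regen, 60 min RT; stop w/ detection buffer, 20 min; luminescence. Normalized to 57 uM ketoconazole.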

[10] = target: Mitogen-activated protein kinase 10 (Mus musculus) (UniProt Q61831); assay: JNK3 AlphaScreen Assay (AID 530); conditions: JNK3 lysate, c-Jun phosphorylation; series mostly up to 11.4 µM;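 further: kinase came from lysate of stimulated human HepG2 cells; signal reports phosphorylation of biotinylated GST-cJun 1-79 at Ser73 with 10 µM ATP; on the % scale 0 is the no-effect control and ±100 the full control effect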
Method in brief: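 Compound titrations were preincubated 15 minutes at room temperature with substrate, antibody and pre-activated JNK3-containing HepG2 lysate. Reactions were started with 10 uM ATP and stopped with EDTA-containing bead buffer for AlphaScreen detection.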

[11] = target: Cytochrome P450 2C19 (Homo sapiens) (UniProt P33261); assay: qHTS Assay for Inhibitors and Substrates of Cytochrome P450 2C19 (AID 899; active means well fitted curve in the direction sought with a large enough effect; an effect the other way counts as inactive or inconclusive; further: nearly all actives have a fitted effect of over 60% in size; further: potency means the concentration at half of the fitted maximal effect); conditions: recombinant CYP2C19, luciferin-H EGE luminescence; series mostly up to 11.4 µM
Cytochrome P450 2C19 (Homo sapiens), sequence (P33261 whole entry, looked up): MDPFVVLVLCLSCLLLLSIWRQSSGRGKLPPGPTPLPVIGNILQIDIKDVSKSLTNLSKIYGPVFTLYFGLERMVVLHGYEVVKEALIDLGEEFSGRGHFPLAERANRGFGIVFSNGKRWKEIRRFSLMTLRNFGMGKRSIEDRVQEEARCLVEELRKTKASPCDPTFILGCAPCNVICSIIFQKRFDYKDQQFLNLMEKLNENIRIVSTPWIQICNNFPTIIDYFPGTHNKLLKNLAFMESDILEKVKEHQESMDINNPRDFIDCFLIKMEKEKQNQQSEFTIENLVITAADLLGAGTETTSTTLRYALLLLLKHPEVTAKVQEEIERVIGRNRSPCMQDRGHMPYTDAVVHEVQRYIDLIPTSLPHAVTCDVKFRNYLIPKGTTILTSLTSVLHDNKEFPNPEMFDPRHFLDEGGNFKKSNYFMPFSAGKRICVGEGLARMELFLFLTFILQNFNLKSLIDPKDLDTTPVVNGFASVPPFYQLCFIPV
Method in brief: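 Luminescence readout of luciferin formed from 10uM Luciferin-H EGE (KM level) by 5 nM CYP2C19 in 50mM KPO4. 60 min NADPH-driven reaction at 37C after 10 min compound preincubation; data scaled to 57uM ketoconazole inhibition.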

[12] = qHTS Assay for Identification of Small Molecule Agonists for Hypoxia Response Element Signaling Pathway (AID 914; active means well fitted activation curve with a large enough effect in the signal ratio, with a control signal flat, not every such curve was filed as active; the % refers to the signal ratio; further: % of control where 0% means no effect); conditions: ME-180 (cervical carcinoma) HRE-bla reporter, beta-lactamase ratio, CoCl2, 17 h; activation: active compounds read high
Method in brief: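 Compounds in a titration series were added to ME-180 reporter cells alongside an EC50 level of CoCl2. After 17 hours, beta-lactamase activity was read as the 460nm/530nm emission ratio of CCF4, giving AC50 values.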

[13] = target: Cytochrome P450 2C9 (Homo sapiens) (UniProt P11712); assay: qHTS Assay for Inhibitors and Substrates of Cytochrome P450 2C9 (AID 883; active means well fitted curve in the direction sought with a large enough effect; an effect the other way counts as inactive or inconclusive; further: nearly all actives have a fitted effect of over 60% in size; further: potency means the concentration at half of the fitted maximal effect); conditions: recombinant CYP2C9, luciferin-H luminescence, 60 min; series mostly up to 11.4 µM
Cytochrome P450 2C9 (Homo sapiens), sequence (P11712 whole entry, looked up): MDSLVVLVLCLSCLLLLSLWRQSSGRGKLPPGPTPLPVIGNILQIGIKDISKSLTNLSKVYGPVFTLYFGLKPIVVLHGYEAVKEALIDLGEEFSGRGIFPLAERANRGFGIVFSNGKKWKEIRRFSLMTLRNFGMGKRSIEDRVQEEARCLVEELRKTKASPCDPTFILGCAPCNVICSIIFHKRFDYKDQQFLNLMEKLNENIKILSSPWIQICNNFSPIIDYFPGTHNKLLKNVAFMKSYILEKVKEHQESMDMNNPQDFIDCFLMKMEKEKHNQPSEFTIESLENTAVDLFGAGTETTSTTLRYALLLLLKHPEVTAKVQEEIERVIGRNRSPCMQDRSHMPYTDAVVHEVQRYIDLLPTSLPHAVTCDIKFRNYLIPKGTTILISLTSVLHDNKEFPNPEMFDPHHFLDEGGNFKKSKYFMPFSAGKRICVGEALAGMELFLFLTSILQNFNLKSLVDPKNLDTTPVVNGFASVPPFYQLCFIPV
Method in brief: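 Luminescent read-out of deoxyluciferin hydroxylation, normalized to 57uM sulphaphenazole (AC100). Reaction: 10nM enzyme, 100uM Luciferin-H (equal to KM), 25mM KPO4, 10 min compound preincubation, then 60 min with NADPH regeneration, both at 37C.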

[14] = target: Cytochrome P450 3A4 (Homo sapiens) (UniProt P08684); assay: qHTS Assay for Inhibitors and Substrates of Cytochrome P450 3A4 (AID 884; active means well fitted curve in the direction sought with a large enough effect; an effect the other way counts as inactive or inconclusive; further: potency means the concentration at half of the fitted maximal effect; nearly all actives have a fitted effect of over 50% in size); conditions: recombinant CYP3A4, Luciferin-PPXE luminescence; series mostly up to 57.1 µM
Method in brief: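 20 nM human CYP3A4 with 25 uM Luciferin-PPXE (at KM) in 200 mM KPO4, preincubated 10 min with compound; NADPH regeneration started a 60 min RT reaction. Luciferin detected by luminescence, normalized to 57 uM ketoconazole as full inhibition.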

[15] = target: Cytochrome P450 2D6 (Homo sapiens) (UniProt P10635); assay: qHTS Assay for Inhibitors and Substrates of Cytochrome P450 2D6 (AID 891; active means well fitted curve in the direction sought with a large enough effect; an effect the other way counts as inactive or inconclusive; further: potency means the concentration at half of the fitted maximal effect; nearly all actives have a fitted effect of over 60% in size); conditions: recombinant CYP2D6, luciferin-ME EGE luminescence; series mostly up to 11.4 µM
Cytochrome P450 2D6 (Homo sapiens), sequence (P10635 whole entry, looked up): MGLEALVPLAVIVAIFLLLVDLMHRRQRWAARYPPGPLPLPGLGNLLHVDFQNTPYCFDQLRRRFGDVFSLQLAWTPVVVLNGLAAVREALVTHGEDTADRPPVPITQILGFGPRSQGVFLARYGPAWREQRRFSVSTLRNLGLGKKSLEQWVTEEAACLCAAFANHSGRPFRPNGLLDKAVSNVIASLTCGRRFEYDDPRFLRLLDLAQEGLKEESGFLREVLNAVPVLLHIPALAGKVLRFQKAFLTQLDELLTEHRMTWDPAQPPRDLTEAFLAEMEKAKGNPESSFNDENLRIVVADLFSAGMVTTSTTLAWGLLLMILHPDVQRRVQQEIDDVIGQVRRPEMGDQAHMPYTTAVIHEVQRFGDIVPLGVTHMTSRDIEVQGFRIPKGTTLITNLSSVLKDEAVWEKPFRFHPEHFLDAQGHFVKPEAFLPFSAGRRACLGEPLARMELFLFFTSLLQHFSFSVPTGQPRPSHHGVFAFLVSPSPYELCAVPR
Method in brief: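 Human CYP2D6 (5 nM) with 30 uM Luciferin-ME EGE (at Km) in 100 mM KPO4, compound preincubated 10 min, then NADPH regeneration system for 60 min at room temperature. Luciferin read by luminescence; normalized to 1.43 uM quinidine.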

SMILES	Potency [1]	activity change, negative = inhibition [2]	activity change, negative = inhibition [3]	activity change, negative = inhibition [4]	activity, negative = inhibition [5]	Potency [6]	Potency [7]	Potency [8]	Potency [9]	Potency [10]	Potency [11]	Potency [3]	activation [12]	Potency [13]	Potency [14]	Potency [15]
Nc1nc(-c2cccs2)cs1	> 11.4 µM	1.24%	-30.1% [at 2.29 µM]	6.96%	5.4%	> 46 µM	> 9.22 µM	inactive	inactive	–	–	–	–	–	–	–
NC(N)=N[C@@H]1C(O)[C@H](N=C(N)N)[C@@H](O)C(O)[C@H]1O (some centres not stated)	> 11.4 µM	-5.59%	-4.9% [at 2.29 µM]	13.4%	-0.855%	> 46 µM	–	inactive	–	inactive	–	–	–	–	–	–
Cn1c(=O)c2[nH]c(CSCc3ccccc3)nc2n(C)c1=O	> 11.4 µM	12.7%	-15.4% [at 2.29 µM]	8.43%	4.21%	> 46 µM	> 9.22 µM	inactive	–	–	inactive	–	–	–	–	–
NS(=O)(=O)c1ccc(N=Nc2ccc(O)c(C(=O)O)c2)cc1	> 11.4 µM	-0.844%	–	-4.82%	-2.97%	> 46 µM	> 9.22 µM	–	–	inactive	–	inactive	12.3%	–	–	–
O=C1c2ccccc2C(=O)c2c1ccc(C(=O)O)c2-c1ccc2ccccc2c1	> 11.4 µM	1.13%	–	16.7%	-16.8%	> 46 µM	> 9.22 µM	inactive	–	–	2.51 µM (active)	1.26 µM (active)	–	1.58 µM (active)	–	–
O=C(Nc1ccc(Nc2ccc3c(c2)C(=O)c2ccccc2C3=O)c2c1C(=O)c1ccccc1C2=O)c1ccccc1	> 11.4 µM	-0.845%	–	18.6%	13%	> 46 µM	–	inactive	–	inactive	–	1.58 µM (active)	–	–	–	–
CN(CCc1ccccn1)c1ccc2c(c1)C(=O)c1ccccc1-2	> 2.29 µM	7.03%	–	0.0317%	-7.39%	> 46 µM	> 9.22 µM	–	inactive	–	2.51 µM (active)	0.158 µM (active)	–	–	3.16 µM (active)	–
O=C(O)c1c[nH]c2c(ccc3[nH]cc(C(=O)O)c(=O)c32)c1=O	> 11.4 µM	-0.603%	–	8.43%	13.7%	> 46 µM	> 9.22 µM	inactive	–	–	–	5.01 µM (active)	–	–	–	–
N=C(c1ccc2ccccc2c1)c1ccccc1Cc1ccccc1	> 11.4 µM	0.881%	–	-18%	-1.68%	> 46 µM	> 9.22 µM	–	–	inactive	3.98 µM (active)	0.501 µM (active)	–	–	–	–
N[C@@H](Cc1ccnnc1)C(=O)O	> 11.4 µM	-10.1%	-10.6% [at 2.29 µM]	13.5%	-4.41%	> 46 µM	–	–	–	inactive	–	–	–	–	–	–
O=C(Nc1cccc(Cl)c1)Nn1cnnc1	> 11.4 µM	0.989%	–	-6.38%	-6.44%	> 46 µM	–	inactive	inactive	inactive	–	3.16 µM (active)	–	–	–	–
O=c1c(CCc2ccccc2)nc2cnc(Oc3cccc(Cl)c3)nc2n1C[C@H]1CCCO1	> 11.4 µM	-27.5%	–	-15.5%	-17.7%	> 9.22 µM	> 46 µM	–	inactive	–	–	3.98 µM (active)	–	6.31 µM (active)	0.501 µM (active)	–
O=C1C[C@H]2C(=O)[C@@H]1[C@@H](C(=O)O)[C@H]2C(=O)O	> 11.4 µM	5.27%	–	7.84%	-5.86%	> 46 µM	> 9.22 µM	inactive	–	–	–	inactive	–	–	–	–
Nc1ccc2[nH]cc(CCC(=O)O)c2c1	> 11.4 µM	4.94%	–	4.67%	6.65%	–	> 9.22 µM	inactive	–	inactive	inactive	inactive	–	–	–	–
Clc1ccc(CN2CCCN(Cc3ccc(Cl)cc3)C2c2cc3ccccc3c3ccccc23)cc1	> 11.4 µM	6.24%	–	-10.5%	2.22%	> 46 µM	–	–	–	inactive	0.794 µM (active)	0.794 µM (active)	–	inactive	–	0.199 µM (active)
O=C(O)c1nc(-c2ccccc2)[nH]c1C(=O)O	> 11.4 µM	-6.16%	–	-19.8%	-26.6%	> 46 µM	–	inactive	–	inactive	3.16 µM (active)	1 µM (active)	–	–	–	–
